Pf growth 48h: Primary qHTS for delayed death inhibitors of the malarial parasite plastid, 48 hour incubation | AID 504832, 2011 | P. falciparum luciferase growth in erythrocytes, 48 h | 310,000 compounds, 5.9% hits | Potency, µM (highest dose often 28.7 µM), inactives show top-dose activity change, negative = inhibition, hits mostly inhibitors; note: potency is the fitted concentration of half-maximal effect; % is set by controls: 0 for no effect and ±100 for the full control effect
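Luciferase-expressing P. falciparum in infected erythrocytes (2% hematocrit, 0.1% parasitemia final) in RPMI 1640/0.5% Albumax were exposed to compound for 48 hours at 37 C, 5% CO2; growth read as luminescence.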
HCMV inh: qHTS Assay for inhibitors of the human cytomegalovirus (HCMV); HFF cells, HCMV-luciferase reporter, 72 h; active compounds read low; activity change, negative = inhibition, % at 57.5 µM; 410,000 compounds, 4.5% hits; AID 1259415, 2018; in the data active = activity change below about -60%; inconclusive = no clear call, values can overlap the other calls; inactive = above about -39%; note: % is set by controls: 0 for no effect and ±100 for the full control effect
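Two-dose cell screen: HFF monolayers treated with compounds and infected with luciferase-expressing HCMV at 1 PFU/cell, 72 h at 37C, then lysed for luciferase measurement.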
SARS PLpro yeast: qHTS of Yeast-based Assay for SARS-CoV PLP. S. cerevisiae expressing SARS-CoV PLpro, growth rescue. Potency, µM (highest dose often 32.9 µM), for inactives: top-dose activity, positive = growth rescue, usual class: activators. 330,000 compounds, 0.19% hits. AID 485353, 2010; calls by dose curve; note: potency is the fitted concentration of half-maximal effect; 0% is about no effect; nearly all actives have a fitted effect of over 55% in size
Pf growth 96h: Primary qHTS for delayed death inhibitors of the malarial parasite plastid, 96 hour incubation; P. falciparum luciferase reporter growth, 96 h; Potency, µM (highest dose often 28.7 µM), for inactives: top-dose activity change, negative = inhibition, usual class: inhibitors; 320,000 compounds, 6.9% hits; AID 504834, 2011; note: potency is the fitted concentration of half-maximal effect; % is set by controls: 0 for no effect and ±100 for the full control effect
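Luminescence readout: decreased luciferase signal marks inhibited growth of reporter-expressing P. falciparum in infected red cells (2% hematocrit, 0.05% parasitemia final), exposed to compound two generations (96 h, 37 C, 5% CO2).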
Sm TGR block: qHTS Assay for the Inhibitors of Schistosoma Mansoni Peroxiredoxins. Schistosoma mansoni thioredoxin glutathione reductase (TGR), Q962Y6. purified TGR, DTNB reduction, TNB absorbance 405 nm. Potency, µM (doses to about 114 µM), without a hit: at the highest dose activity change, negative = inhibition, actives largely listed as inhibitors. 360,000 compounds, 3% hits. AID 485364, 2010; note: potency is the fitted concentration of half-maximal effect; % is set by controls: 0 for no effect and ±100 for the full control effect; nearly all actives have a fitted effect of over 60% in size
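TGR 20 nM + NADPH 100 uM (dispensed conc.), cpd preinc 15 min RT; start with NADPH (500 uM addition) then DTNB (15 mM addition). Kinetic TNB absorbance, 405 nm filter. Four-parameter Hill fit across titration.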
HCV inh: qHTS Assay for Inhibitors of Hepatitis C Virus (HCV); Huh7.5.1 HCVcc-Cre infection, luciferase reporter, 44 h; Potency, µM (doses to about 41.8 µM), without a hit: at the top dose activity change, negative = inhibition, usual class: inhibitors; 340,000 compounds, 3.4% hits; note: potency is the fitted concentration of half-maximal effect; % is set by controls: 0 for no effect and ±100 for the full control effect
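Luciferase read-out (15 sec integration) after a 15 min room-temperature substrate step quantifies HCVcc-Cre infection. Cells, 1,000 per well, had compound added 4 h post-plating, then virus at ~0.5 moi, and were cultured 44 h.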
The depositor's hits bear a star; ? = inconclusive; · = no result shown; [ ] = remark or other dose. Only some compounds are listed: those with a hit (about 15% of all), similar ones and a draw of the others. Unless noted, calls come from the whole dose curve; as a rule, active = well fitted curve in the direction sought with a large enough effect; inconclusive = small, poorly fitted or top-dose-only effect, or another doubt; inactive = no such curve, though single readings can be large; an effect the other way counts as inactive or inconclusive.

SMILES	Pf growth 48h	HCMV inh	SARS PLpro yeast	Pf growth 96h	Sm TGR block	HCV inh
COc1ccc(CCN(C)C2CC(=O)N(c3ccccc3)C2=O)cc1OC (stereo unspecified)	?	11.2	-4.4%	1.6%	11.2µM*	5.4%
CCOCCCN(C(=O)c1snc(C(N)=O)c1N)C(C(=O)NC1CCCC1)c1ccc(OC)cc1 (stereo unspecified)	8.28µM*	-15.4	0.2%	5.4%	-6.0%	-1.7%
COC(=O)c1cc(NC(=O)c2ccccc2)c(=O)oc1C	0.0%	-33.7	-7.6%	44.1%	-20.4%	5.2%
CCc1ccc2oc(C(=O)Nc3ccccc3OC)cc(=O)c2c1	·	-3.7	·	·	2.4%	·
CCCSc1nsc(NC(=O)Nc2ccc(F)cc2F)n1	?	-100.8*	-3.1%	?	6.7%	10µM*
CCn1c(SCC(N)=O)nc2sc3c(c2c1=O)CCN(C)C3	1.31µM*	-8.7	-0.3%	?	?	-7.5%
C=CCNC(=S)NNC(=O)COc1cccc(Cl)c1	6.8%	21.8	3.3%	43.5%	9.8%	-7.9%
CCc1ccc(-n2c(SCc3ccccc3Cl)nc3[nH]ncc3c2=O)cc1	·	-105.3*	·	·	0.0%	·
O=C(N/N=C/c1ccc(O)cc1)c1ccc(COc2cc(Cl)ccc2Cl)o1	?	58.2	-4.1%	2.0%	3.7%	?
COC(=O)C1CN(S(=O)(=O)c2cc(OC)ccc2OC)CCS1 (stereo unspecified)	0.1%	6.3	13.5%	-0.2%	-9.2%	1.3%
CCNc1nc(NC(C)C)nc(ON=C(C)C)n1	8.28µM*	·	9.0%	?	-1.9%	-0.6%
Cc1cc(C(=O)CSc2nc3ccc(Cl)cc3[nH]2)c(C)n1Cc1ccco1	·	-38.2	·	·	·	?
CCCc1cc(=O)[nH]c2nnc(SCC(=O)Nc3cc(C)on3)n12	-10.1%	-22.4	5.1%	40.3%	-12.9%	15.1%
CCC/C(=N/Nc1ccc(Cl)cc1)c1cnnc(-c2ccccc2)n1	·	·	·	·	·	14.1µM*
O=C(OCc1cn([C@H]2C[C@H](c3ccc(Cl)cc3)N(C(=O)C3CCCCC3)C[C@@H]2O)nn1)c1ccccc1	·	25.0	·	·	·	·
Nc1c(C(=O)Nc2ccccc2)sc2nc(-c3ccco3)ccc12	15.6%	8.6	-2.2%	14.5%	1µM*	11.2µM*
CC(C)(C)OC(=O)NCCCCc1cn(CC(=O)N2CCN(C(=O)OC(C)(C)C)CC2)nn1	1.5%	-79.6*	-1.2%	8.8%	-8.5%	-2.0%[8.37 µM]
CC(C)(C)c1ccc(-c2cc(C(=O)NNC(=O)Nc3ccccc3)c3ccccc3n2)cc1	·	95.2	-6.4%	4.65µM*	6.3%	?
COc1ccc(O)c(/C=N/Nc2nc3ccccc3[nH]2)c1	1.85µM*	9.0	-0.2%	2.1%	·	3.6%
Cn1c(=O)c2c(nc(NCCCN3CCOCC3)n2Cc2ccc(Cl)cc2)n(C)c1=O	33.0%	48.4	1.1%	10.8%	8.9%	-7.2%
CCCCc1ccc(N/C(N)=N/c2nc(C)cc(C)n2)cc1	?	-97.1*	-0.8%	4.15µM*	2.4%	-83.6%
Cc1ccc(C(=O)Nc2cc(Cl)ccc2-n2cncn2)s1	6.2%	-17.9	-20.2%	-1.7%	-3.5%	?
COc1ccc(-n2nc3c(c2NC(=O)C(=O)NCc2ccccc2)CSC3)cc1	·	-2.2	·	·	5.8%	·
O=C(c1ccccn1)N(Cc1ccco1)C1(C(=O)NC2CCCC2)CCCCC1	·	-16.9	3.5%	?	-6.5%	?
COc1ccc(-n2nnnc2SC(C)C(N)=O)cc1 (stereo unspecified)	1.1%	40.3	-5.9%	11.7µM*	?	16.3%
SMILES	Pf growth 48h	HCMV inh	SARS PLpro yeast	Pf growth 96h	Sm TGR block	HCV inh
COc1ccc(NS(=O)(=O)c2ccc(Cl)c(NC(=O)c3ccccc3F)c2)cc1	·	?	-6.9%	·	·	?
COc1ccc2c(=O)c(C(=O)NCCc3ccc(OC)c(OC)c3)c[nH]c2c1	10.4µM*	-4.5	0.6%	?	-12.4%	-27.3%
O=C(CN1CCN(S(=O)(=O)N2CCOCC2)CC1)Nc1cc(Cl)ccc1Cl	-20.6%	-1.9	0.2%	24.1%	-2.5%	?
CN1CCN(C(=O)C2CCN(c3ncc(C(F)(F)F)cc3Cl)CC2)CC1	-12.4%	?	-0.2%	-4.4%	1.3%	?
O=C1C(c2ccc(F)cc2)N(CC2COc3ccccc3O2)C(=O)CN1C1CCCCC1 (stereo unspecified)	2.33µM*	16.1	4.7%	?	2.9%	3.2%
CCC(C)NC(=O)c1ccc(CSCc2ccccc2Cl)o1 (stereo unspecified)	7.38µM*	29.0	-0.2%	18.3%	-8.2%	?
CCOC(=O)C1CCC(CN(Cc2ccc(Cl)cc2)S(=O)(=O)c2cc(Cl)cc(Cl)c2)CC1 (stereo unspecified)	·	-14.8	·	·	2.6%	·
CCOC(=O)C1=C(C)N=c2s/c(=C/c3ccc(OCC(=O)O)cc3)c(=O)n2C1c1ccc(SC)cc1 (stereo unspecified)	5.22µM*	·	3.6%	?	-1.4%	·
CCc1ccc(OC(C)C(=O)N2CCC(c3nc4ccccc4s3)CC2)cc1 (stereo unspecified)	·	-14.3	·	·	4.1%	·
Cn1cc(-c2csc(C(O)c3ccc(F)c(F)c3)n2)cn1 (stereo unspecified)	·	-4.9	·	·	·	·
COc1ccc(C(=O)Nc2ccc(S(=O)(=O)N3CCCCC3C)cc2)c(OC)c1OC (stereo unspecified)	?	-28.2	2.6%	23.9%	3.4%	11.2µM*
CCc1ccc(NCCC(=O)c2ccc(Br)cc2)cc1	36.1%	29.0	17.5%	57.6%	12.6µM*	-4.8%
CCCN(CCC)CCNC(=O)CS(=O)Cc1nc(-c2ccc(OC)c(OC)c2)oc1C (stereo unspecified)	·	0.4	·	·	-27.9%	·
CCN1CCN(CCNC(=O)CCCn2nc(C)c3c(C)n(-c4ccc(C)cc4)nc3c2=O)CC1	-14.3%	-66.6*	-11.6%	?	2.1%	-12.5%
Cc1cccc2cc(CN(CC3CCCO3)C(=S)Nc3ccccc3)c(=O)[nH]c12 (stereo unspecified)	-7.7%	?	-14.7%	125.2%	-1.5%	?
COc1cc(C(=O)NCC(c2cccs2)S(=O)(=O)c2ccc(F)cc2)cc(OC)c1OC (stereo unspecified)	·	0.4	·	·	-19.7%	·
Cc1nc2ccccc2n1CCc1nc2c3ccccc3nc(SCC(=O)Nc3cccc(C(F)(F)F)c3)n2n1	·	-60.7*	·	·	13.4%	·
Cc1onc(-c2ccccc2Cl)c1C(=O)NCc1ccc2c(c1)cc(C)n2C	10.4µM*	-16.7	-1.3%	?	0.2%	?

Screens from PubChem BioAssay.
